This is part of a sample that, as a whole, favours compounds with a hit. Of some 79,000 tested, about 15% had one in any assay. Activity calls are given as the source filed them. Cut-off read from the data, not from the text of the source: active = growth inhibition above about 70%; inactive = the rest.
Test: NCI Yeast Anticancer Drug Screen. Data for the mgt1 strain (AID 153)
Conditions: S. cerevisiae mgt1 mutant growth inhibition; at 1.2 µM; stronger effect = higher value
In short: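 Compounds were applied to mgt1 mutant yeast, and growth was then compared against vehicle-treated control cultures to give percent inhibition.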

Structure (SMILES)	growth inhibition
COc1ccc2nc3cccc([N+](=O)[O-])c3c(NCCNCCN(C)C)c2c1	0% (inactive)
Cc1cccc(/C=N/NC(=S)NC2CCCCC2)n1	-5% (inactive)
COC(=O)C(=O)c1c(-c2ccc(Cl)c(Cl)c2)[nH]c2[nH]n(-c3ccccc3)c(=O)c2c1=O	-2% (inactive)
c1ccc([P+](CCN2Cc3ccccc3C2)(c2ccccc2)c2ccccc2)cc1	-19% (inactive)
Cc1cc(C)c2[s+]snc2c1	1% (inactive)
CC(C)(Br)C(=O)/C=C/c1ccccc1	-2% (inactive)
Cc1ccc(S(=O)(=O)NC(=O)C2C(=O)CC3(CCCCC3)CC2=O)cc1	-24% (inactive)
NC(=S)N1N=C2c3ccccc3CC[C@H]2[C@@H]1c1ccc(Cl)cc1	7% (inactive)
O=[N+]([O-])/C=C/c1cc2ccc3ccccc3c2[nH]1	15% (inactive)
O=C1C(=C2CCCC2)CCC1CN1CCCCC1 (configuration not stated)	-10% (inactive)
OC(CC(O)(C(F)(F)F)C(F)(F)F)c1ccc(C(O)CC(O)(C(F)(F)F)C(F)(F)F)cc1 (configuration not stated)	22% (inactive)
COc1cc2c(cc1OC)[C@@H](Nc1ccc(C#N)cc1)C1COC(=O)[C@@H]1C2c1cc(OC)c(O)c(OC)c1 (some centres not stated)	-17% (inactive)
O=c1cccccc1[O-].O=c1cccccc1[O-].O=c1cccccc1[O-].[Eu+3]	13% (inactive)
O=C1c2ccccc2C(=O)c2sc(Nc3ccccc3Cl)nc21	-13% (inactive)
NC(CCCCCCCCCCCCC(N)C(=O)c1ccccc1)C(=O)c1ccccc1 (configuration not stated)	-5% (inactive)
CC1=C(C)C(=O)C2=C(OCCO2)C1=O	-8% (inactive)
c1ccc(-c2cc(C3CO3)c3ccccc3n2)cc1 (configuration not stated)	-2% (inactive)
S=C1C(=Nc2ccccc2)N(c2ccccc2)/C(=N\c2ccccn2)N1c1ccccc1	-6% (inactive)

Structure (SMILES)	growth inhibition
CCC(OC(C)=O)C1CC(C(C)C)CCC1C (configuration not stated)	-1% (inactive)
CC(C)=CCc1c2c(c(O)c3c(=O)c(-c4ccc(O)c(O)c4)coc13)C=CC(C)(C)O2	-55% (inactive)
O=C(NC(N1CCN(c2cc3c(cc2F)c(=O)c(C(=O)O)cn3C2CC2)CC1)(C(F)(F)F)C(F)(F)F)c1ccccc1	-1% (inactive)
Fc1cc(F)c(F)c(S)c1F	-78% (inactive)
COc1ccc2cc3c4cc5c(cc4cc[n+]3cc2c1OC)OCO5	15% (inactive)
CCCCCCCCNCCCCCCCC	12% (inactive)
Nc1cc(Cl)ccc1Nc1ccccc1	-25% (inactive)
O=C(/C(=C/c1ccc(O)cc1)c1ccccc1)c1ccccc1	-4% (inactive)
O=Cc1ccccc1C=O	4% (inactive)
C1=CCN([B-](c2ccccc2)[C+]2CCCCC2)C=C1	-2% (inactive)
CC/C(=C(\c1ccccc1)c1ccc(OCC[N+](C)(C)C)cc1)c1ccccc1	-1% (inactive)
O=S(=O)(c1cccc(C(F)(F)F)c1)N1c2ccccc2-n2cccc2C1c1cccnc1 (configuration not stated)	-43% (inactive)
Nc1ccc2c(c1)C(=O)c1c(F)cccc1-2	-1% (inactive)
CN(C)/C(=N/C(=S)Nc1ccccc1)SCc1ccccc1	1% (inactive)
CCN(CC)C(=S)N/N=C(\C)c1ccccc1O	9% (inactive)
CC(C)OC(=O)NNc1cc(Cl)ccc1Cl	-4% (inactive)
CC(C)CCC[C@@H](C)[C@H]1CC[C@H]2[C@@H]3CC[C@H]4C[C@H](N)CC[C@]4(C)[C@H]3CC[C@]12C	-3% (inactive)
O=C1c2ccccc2-c2ccc(N=Cc3ccccc3)cc21	-4% (inactive)

Same assay, conditions: S. cerevisiae mgt1 mutant growth inhibition; at 3.7 µM; stronger effect = higher value

Structure (SMILES)	growth inhibition
COc1ccc2nc3cccc([N+](=O)[O-])c3c(NCCNCCN(C)C)c2c1	-3% (inactive)
Cc1cccc(/C=N/NC(=S)NC2CCCCC2)n1	-8% (inactive)
COC(=O)C(=O)c1c(-c2ccc(Cl)c(Cl)c2)[nH]c2[nH]n(-c3ccccc3)c(=O)c2c1=O	-2% (inactive)
c1ccc([P+](CCN2Cc3ccccc3C2)(c2ccccc2)c2ccccc2)cc1	2% (inactive)
Cc1cc(C)c2[s+]snc2c1	3% (inactive)
CC(C)(Br)C(=O)/C=C/c1ccccc1	-1% (inactive)
Cc1ccc(S(=O)(=O)NC(=O)C2C(=O)CC3(CCCCC3)CC2=O)cc1	-16% (inactive)
NC(=S)N1N=C2c3ccccc3CC[C@H]2[C@@H]1c1ccc(Cl)cc1	-10% (inactive)
O=[N+]([O-])/C=C/c1cc2ccc3ccccc3c2[nH]1	55% (inactive)
O=C1C(=C2CCCC2)CCC1CN1CCCCC1 (configuration not stated)	5% (inactive)
OC(CC(O)(C(F)(F)F)C(F)(F)F)c1ccc(C(O)CC(O)(C(F)(F)F)C(F)(F)F)cc1 (configuration not stated)	22% (inactive)
COc1cc2c(cc1OC)[C@@H](Nc1ccc(C#N)cc1)C1COC(=O)[C@@H]1C2c1cc(OC)c(O)c(OC)c1 (some centres not stated)	-19% (inactive)
O=c1cccccc1[O-].O=c1cccccc1[O-].O=c1cccccc1[O-].[Eu+3]	8% (inactive)
O=C1c2ccccc2C(=O)c2sc(Nc3ccccc3Cl)nc21	19% (inactive)
NC(CCCCCCCCCCCCC(N)C(=O)c1ccccc1)C(=O)c1ccccc1 (configuration not stated)	-9% (inactive)
CC1=C(C)C(=O)C2=C(OCCO2)C1=O	-2% (inactive)
c1ccc(-c2cc(C3CO3)c3ccccc3n2)cc1 (configuration not stated)	-4% (inactive)
S=C1C(=Nc2ccccc2)N(c2ccccc2)/C(=N\c2ccccn2)N1c1ccccc1	-5% (inactive)

Structure (SMILES)	growth inhibition
CCC(OC(C)=O)C1CC(C(C)C)CCC1C (configuration not stated)	0% (inactive)
CC(C)=CCc1c2c(c(O)c3c(=O)c(-c4ccc(O)c(O)c4)coc13)C=CC(C)(C)O2	-33% (inactive)
O=C(NC(N1CCN(c2cc3c(cc2F)c(=O)c(C(=O)O)cn3C2CC2)CC1)(C(F)(F)F)C(F)(F)F)c1ccccc1	-2% (inactive)
Fc1cc(F)c(F)c(S)c1F	-74% (inactive)
COc1ccc2cc3c4cc5c(cc4cc[n+]3cc2c1OC)OCO5	39% (inactive)
CCCCCCCCNCCCCCCCC	29% (inactive)
Nc1cc(Cl)ccc1Nc1ccccc1	-15% (inactive)
O=C(/C(=C/c1ccc(O)cc1)c1ccccc1)c1ccccc1	-2% (inactive)
O=Cc1ccccc1C=O	9% (inactive)
C1=CCN([B-](c2ccccc2)[C+]2CCCCC2)C=C1	-1% (inactive)
CC/C(=C(\c1ccccc1)c1ccc(OCC[N+](C)(C)C)cc1)c1ccccc1	55% (inactive)
O=S(=O)(c1cccc(C(F)(F)F)c1)N1c2ccccc2-n2cccc2C1c1cccnc1 (configuration not stated)	-16% (inactive)
Nc1ccc2c(c1)C(=O)c1c(F)cccc1-2	-2% (inactive)
CN(C)/C(=N/C(=S)Nc1ccccc1)SCc1ccccc1	2% (inactive)
CCN(CC)C(=S)N/N=C(\C)c1ccccc1O	16% (inactive)
CC(C)OC(=O)NNc1cc(Cl)ccc1Cl	2% (inactive)
CC(C)CCC[C@@H](C)[C@H]1CC[C@H]2[C@@H]3CC[C@H]4C[C@H](N)CC[C@]4(C)[C@H]3CC[C@]12C	-2% (inactive)
O=C1c2ccccc2-c2ccc(N=Cc3ccccc3)cc21	-2% (inactive)

Source: PubChem BioAssay (NCI)
